Assay outcomes as filed in PubChem.
Shown are actives, neighbours in structure and some others; about 9% of the full set was active somewhere.
JMJD2A Tudor inh = inhibitors of human JMJD2A Tudor domain | O75164 | AlphaScreen JMJD2A-Tudor / H3K4me3 peptide binding | Potency, µM (series often up to 114 µM), most hits filed as inhibitors | 390,000 compounds, 4.4% hits | AID 504339; note: nearly all actives have a fitted effect of over 50% in size
G9a inh-1 = blocks human histone lysine methyltransferase G9a | AID 504332 | G9a H3K9 monomethylation, AlphaScreen, 2 h | 350,000 compounds, 8.8% hits | Potency, µM (series often up to 102 µM), most hits filed as inhibitors | Q96KQ7; note: nearly all actives have a fitted effect of over 75% in size
Target sequence (Q96KQ7 913-1193 limits assumed): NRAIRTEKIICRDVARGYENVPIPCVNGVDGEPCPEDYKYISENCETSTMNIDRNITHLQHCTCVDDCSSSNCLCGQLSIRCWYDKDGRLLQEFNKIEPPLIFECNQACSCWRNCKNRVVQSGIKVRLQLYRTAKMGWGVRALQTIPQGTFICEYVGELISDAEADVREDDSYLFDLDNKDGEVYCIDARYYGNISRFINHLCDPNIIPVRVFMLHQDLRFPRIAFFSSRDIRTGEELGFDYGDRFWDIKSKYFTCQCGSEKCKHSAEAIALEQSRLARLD
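Using a bead-based AlphaScreen, monomethylated H3K9 product from 2 h room-temperature reactions (G9a 20 nM, peptide 500 nM, SAM 20 uM) was detected with 0.5 ug/mL rabbit anti-H3K9me1 antibody.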
BAZ2B block = BAZ2B (human) inhibition; 360,000 compounds, 4.4% hits; AID 504333; Potency, µM (doses to about 114 µM), usual class: inhibitors; AlphaScreen BAZ2B-H3K14Ac peptide displacement; note: nearly all actives have a fitted effect of over 60% in size
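AlphaScreen displacement of biotin-H3(5-23)K14Ac peptide (50 nM final) from BAZ2B (50 nM final) in PBS pH 7.4, 0.01% Tween-20; complex preformed 30 min RT, then compounds (top 110 uM) 30 min RT, beads 20 min dark.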
HP1b binding inh = blocks HP1-beta chromodomain binding to methylated histone tails; P83916; AlphaScreen HP1-beta / biotin-H3K9me3 peptide binding; Potency, µM (series often up to 114 µM), hits mostly inhibitors; 390,000 compounds, 0.56% hits; AID 540317; note: nearly all actives have a fitted effect of over 70% in size
Target sequence (P83916 whole entry, looked up): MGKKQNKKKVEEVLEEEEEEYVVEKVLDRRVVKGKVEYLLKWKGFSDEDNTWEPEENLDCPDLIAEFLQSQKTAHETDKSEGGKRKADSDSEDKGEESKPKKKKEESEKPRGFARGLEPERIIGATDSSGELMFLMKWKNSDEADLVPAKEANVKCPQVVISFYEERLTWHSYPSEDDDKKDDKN
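AlphaScreen: HP1-beta (50 nM) preformed 30 min with biotin-H3(1-18)K9me3 peptide (50 nM) in PBS pH 7.4, 0.01% Tween-20. Compound added for 30 min at RT, then streptavidin donor/nickel chelate acceptor beads (10 ug/mL) for 30 min.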
PLK1 PBD block = PLK1 (human) polo-box domain binding inhibition; P53350; Plk1 PBD binding of FITC phosphopeptide, fluorescence polarization; Potency, µM, usual class: inhibitors; 360,000 compounds, 2.8% hits; note: series mostly up to about 57 µM; nearly all actives have a fitted effect of over 65% in size
ALOX12 inh = ALOX12 (human) lipoxygenase inhibition; P18054; purified 12hLO, xylenol orange hydroperoxide absorbance; Potency, µM (series often up to 108 µM), hits mostly inhibitors; 580,000 compounds, 1.1% hits; AID 1671190
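Hydroperoxide product was detected by ferrous iron/xylenol orange as the 573 to 405 nm absorbance ratio. Arachidonic acid at 40 uM (final) was turned over for 30 min at room temperature by 150 nM human 12hLO, pH 7.0 Hepes buffer, after 15 min compound preincubation.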
G9a inh-2 = inhibits human G9a histone lysine methyltransferase, hit confirmation; Potency, µM, most hits filed as inhibitors; 370 compounds, 89% hits; G9a H3K9 monomethylation, AlphaScreen, 2 h; shares compounds with JMJD2A Tudor inh; note: nearly all actives have a fitted effect of over 65% in size
TbPYK inh = Trypanosoma brucei pyruvate kinase inhibition, cherry-pick confirmation. Potency, µM (highest dose often 76.9 µM), hits mostly inhibitors. recombinant TbPYK, Kinase-Glo ATP luminescence. shares compounds with PLK1 PBD block. 890 compounds, 67% hits; note: nearly all actives have a fitted effect of over 70% in size
TbPYK ADP-Glo = orthogonal confirmation of Trypanosoma brucei pyruvate kinase inhibitors | shares compounds with PLK1 PBD block | recombinant TbPYK, ADP-Glo luminescence, 60 min | Potency, µM (highest dose often 76.9 µM), hits mostly inhibitors | 890 compounds, 62% hits | AID 720584; note: nearly all actives have a fitted effect of over 75% in size
Hits are given with their value; 0 = inactive; ? = inconclusive; - = not tested or not shown; ! = not confirmed by another sample; [ ] = another dose, or the depositor's remark. Calls come from the whole dose curve; as a rule, active = well fitted curve in the direction sought with a large enough effect; inconclusive = small, poorly fitted or top-dose-only effect, or another doubt; inactive = no such curve, though single readings can be large; an effect the other way counts as inactive or inconclusive.

SMILES	JMJD2A Tudor inh	G9a inh-1	BAZ2B block	HP1b binding inh	PLK1 PBD block	ALOX12 inh	TbPYK inh	TbPYK ADP-Glo	others
O=C(O)CCn1cc(C=C2C(=O)NC(=S)NC2=O)c(-c2cc3ccccc3oc2=O)n1	89.1µM	11.2µM	50.1µM	0	10.6µM	0	5.62µM	10µM
CN1CCN(C(=S)c2ccc([N+](=O)[O-])cc2)CC1	?	10µM	0	?	5.32µM	?	5.01µM	12.6µM
O=C1NC(=S)NC(=O)C1=Cc1cccn1-c1ccc(O)cc1	25.1µM	7.08µM	0	?	2.38µM	?	7.08µM	15.8µM
Cc1ccc(-c2nc(N3CCOCC3)s[n+]2-c2ccccc2)cc1	8.91µM	0.891µM	?	?	5.97µM	20µM	0.224µM	0.562µM
COc1ccc(C(=O)NC(=S)NNC(=O)c2cccnc2)cc1	0	?	0	0	0	?	-	-
Cc1cc(=O)oc2c1c(C)nn2-c1nn[nH]n1	14.1µM	0.708µM	39.8µM	?	10.6µM	?	-	-	G9a inh-2=0.356
O=C1CO[C@H]2CN(Cc3cccnc3)C[C@H]2N1	-	-	-	-	-	0	-	-
CC(=O)NCCc1c[nH]c2ccccc12	0	0	?	0	0	?	-	-
Cc1cccc2c1=NC(=O)/C(=C/c1c(O)[nH]c(=O)[nH]c1=O)C=2	0	10µM	?	0	7.52µM	0	25.1µM	?
CN(C)c1ccc(/C=C/c2cc[n+](C)c3ccccc23)cc1	22.4µM	?	79.4µM	44.7µM	0	?	?	0
CN1CC(C(=O)c2ccc(F)cc2)C(c2c(F)cccc2Cl)C1 (stereo unspecified)	0	0	0	0	0	0	-	-
O=C1NC(=O)C(=Cc2ccc(N3CCN(C(=O)c4ccccc4)CC3)c([N+](=O)[O-])c2)C(=O)N1	39.8µM	11.2µM	?	?	6.7µM	?	31.6µM	35.5µM
N#CCCn1cc(C(=O)NCc2ccccc2)c(-c2ccccc2)n1	0	0	0	0	0	0	-	-
COc1ccc(N2C(=O)CS(=O)C(c3ccccc3)C2=O)cc1 (stereo unspecified)	8.91µM	0.708µM	?	12.6µM	2.38µM	?	12.6µM	25.1µM
Cc1ccc(OCCOc2cccc(C=C3C(=O)NC(=O)NC3=O)c2)cc1	?	?	?	0	2.67µM	31.6µM	?	?
COc1ccc(NC(=O)CCc2nc(C3=CCN(Cc4cccc(Cl)c4)CC3)no2)c(OC)c1	?	?	?	0	-	0	-	-
Cc1nn(Cc2ccccc2)c(C)c1C=C1C(=O)NC(=O)NC1=O	0	0	0	0	9.47µM	0	17.8µM	31.6µM
O=C1NC(=S)NC(=O)C1C/C=C/c1ccccc1	79.4µM	7.94µM	0	0	10.6µM	3.98µM	8.91µM	11.2µM
Cc1ccc(N2C(=O)NC(=O)/C(=C\c3ccsc3)C2=O)cc1C	-	?	0	-	-	-	-	-
O=C1NC(=O)N(Cc2ccc(F)cc2)C(=O)/C1=C\c1ccc([N+](=O)[O-])s1	20µM	6.31µM	35.5µM	?	2.67µM	?	14.1µM	15.8µM
O=C(O)CCn1cc(C=C2C(=O)NC(=S)NC2=O)c(-c2ccccc2)n1	12.6µM	-	79.4µM	0	2.67µM	?	1.58µM	4.47µM
COc1ccc(CN2C(=O)NC(=O)/C(=C/c3ccc([N+](=O)[O-])s3)C2=O)cc1	22.4µM	8.91µM	25.1µM	28.2µM	1.89µM	?	17.8µM	31.6µM
N#CCCn1cc(C=C2C(=O)NC(=O)NC2=O)c(-c2ccccc2)n1	0	?	0	0	2.67µM	0	15.8µM	31.6µM
N#Cc1cc([N+](=O)[O-])ccc1NC(=O)c1cccn(Cc2cccc(F)c2)c1=O	0	0	0	0	-	?	-	-
COc1ccc([N+](=O)[O-])cc1N=Cc1c(O)n(CCc2ccccc2)c(=O)n(C(C)C)c1=O	?	?	?	0	0	0	-	-
SMILES	JMJD2A Tudor inh	G9a inh-1	BAZ2B block	HP1b binding inh	PLK1 PBD block	ALOX12 inh	TbPYK inh	TbPYK ADP-Glo	others
CN(C)CCc1nc2ccccc2c(=O)n1-c1ccccc1	-	0[12.7 µM]	0	-	-	-	-	-
COc1cc(C=C2C(=O)NC(=O)NC2=O)ccc1OCc1ccc([N+](=O)[O-])cc1	35.5µM	25.1µM	-	0	6.7µM	?	12.6µM	28.2µM
Nc1cncc(-c2ccc(CN3CCCC3)cn2)c1	-	-	-	-	-	0	-	-
O[C@H]1[C@H]2[C@H](O)CCCN2C[C@H]1O	-	0[12.7 µM]	-	-	-	0	-	-
CN1C(=O)C(=Cc2ccccc2OS(=O)(=O)c2ccccc2)C(=O)N(C)C1=O	0	-	?	0	5.32µM	?	20µM	?
Cc1noc(C)c1COc1ccc(C(=O)NCC2(N(C)C)CCCCC2)cc1	-	-	-	-	0	0	-	-
O=c1c2ccccc2c(C=Nc2ccc(O)cc2)c(O)n1Cc1ccccc1	0	0	?	0	0	0	-	-
C[n+]1ccc(-c2cc[n+](C)cc2)cc1	0	-	-	0	0	?	-	-
C=CCN1C(=O)NC(=O)/C(=C\c2ccc(-c3ccccc3[N+](=O)[O-])o2)C1=O	?	22.4µM	79.4µM	0	1.5µM	35.5µM	10µM	25.1µM
Cn1c(O)c(/C=C2\C=c3ccccc3=NC2=O)c(=O)n(C)c1=O	0	39.8µM	0	0	?	0	?	0
C=CCOc1ccc(CC2C(=O)N(C)C(=O)N(C)C2=O)cc1	0	0[12.7 µM]	0	0	?	0	-	-
O=C1NC(=O)N(c2ccc3c(c2)OCO3)C(=O)/C1=C\c1ccc(-c2ccccc2C(=O)O)o1	31.6µM	10µM	79.4µM	?	2.99µM	?	12.6µM	?
O=C/C=C/c1ccccc1	0	0	-	0	0	0	-	-
CCOC(=O)Nc1ccc(NCc2ccc(F)cc2)nc1N	56.2µM	1.19µM	70.8µM	?	7.52µM	?	4.47µM	11.2µM
Oc1ccc2c3c1O[C@H]1c4oc5ccccc5c4C[C@@]4(O)C(C2)N(CC2CC2)CC[C@]314	-	0	-	-	-	0	-	-
Cc1ccc(CN2CCCN(Cc3ccc(C)cc3)S2(=O)=O)cc1	0	0	0	0	0	0	-	-
COc1ccc(CC2NCCc3cc(OC)c(OC)cc32)cc1OC (stereo unspecified)	-	-	-	-	-	0	-	-
Cc1c(OCC(F)(F)F)ccnc1CS(=O)c1nc2ccccc2[nH]1 (stereo unspecified)	?	6.7µM!	35.5µM	0	26.7µM	12.2µM!	-	-	G9a inh-2=0.502
